Assay outcomes from PubChem.
DAX1 inh-1: DAX1 (NR0B1) inhibitors on StAR promoter, primary screen, cell-based, luminescence, SF-1 (NR5A1), full-length DAX-1; HEK293T StAR-luciferase reporter, SF-1/DAX-1 repression relief; inhibition, % at 6.8 µM; 370,000 tested, 1.1% active; AID 652010, 2013;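 active = inhibition above the mean over all tested compounds plus 3 SD, cut at about 3.6% in these data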;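 also: 0% = DAX-1 cells with DMSO and 100% = cells lacking DAX-1 with DMSO; higher inhibition means more luminescence from relief of DAX-1 repression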
hgDAF12 agonist: H. glycines DAF-12 receptor agonists, primary screen, cell-based, luminescence, HEK293, GAL4 fusion, UAS-luciferase; 370,000 tested, 1.8% active; Nuclear hormone receptor DAF-12 (Heterodera glycines), GAL4 fusion; HEK293 GAL4-hgDAF12 UAS-luciferase reporter, agonist luminescence; normalized to butyrate control; activation, % at 6.8 µM;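 active = activation above a cutoff set at the mean of all screened compounds plus 3 SD, cut at about 10% in these data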;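 also: 0% = DMSO wells and 100% = sodium butyrate wells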
SMARCA2 activ: SMARCA2 (BRM) function activators, primary screen, cell-based, luminescence, high throughput | MG213 cells, MMTV-luciferase reporter, dexamethasone, overnight | activation, % at 9.1 µM | AID 652017, 2013 | 370,000 tested, 1% active; in the data active = activation above about 7.8%;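 also: 0% = vehicle wells and 100% = reference activator wells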
ssDAF12 agonist: S. stercoralis DAF-12 nuclear receptor activators, primary screen, cell-based, luminescence, HEK293, GRIP1 co-expression, lit1-tk-luc; Nuclear hormone receptor DAF-12 (Strongyloides stercoralis); HEK293 ssDAF-12/GRIP1 lit1-tk-luc reporter; % of 3 µM dafachronic acid response; activation, % at 6.8 µM; 370,000 tested, 1% active; AID 652126, 2013;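 active = activation above the mean over all tested compounds plus 3 SD, cut at about 0.9% in these data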;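 also: 0% = DMSO-only wells and 100% = 3 µM delta7-dafachronic acid wells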
hcDAF-12 act: H. contortus DAF-12 nuclear receptor activators, primary screen, cell-based, luminescence, HEK293, lit1-tk-luc reporter; HEK293 hcDAF-12 lit1-tk-luc reporter; 0% DMSO, 100% Δ7-dafachronic acid; activation, % at 6.8 µM; 370,000 tested, 1.4% active;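 active = activation above the mean of all tested compounds plus 3 SD, cut at about 5.5% in these data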;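 also: 100% = response to 3 µM Δ7-dafachronic acid high control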
DAX1 inh-2: DAX1 (NR0B1) inhibitors, primary screen, cell-based, HEK293, Gal4-DAX1, luciferase luminescence | 340,000 tested, 0.99% active | inhibition, % at 6.75 µM | HEK293 Gal4-DAX1 luciferase reporter;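 active = inhibition above the mean over all tested compounds plus 3 SD, cut at about 4.2% in these data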;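 also: 0% = DAX1-transfected cells with DMSO and 100% = empty-vector control cells with DMSO; inhibition shows as a rise in luminescence from relieved DAX1 repression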
Target sequence (P51843 207-470 limits assumed): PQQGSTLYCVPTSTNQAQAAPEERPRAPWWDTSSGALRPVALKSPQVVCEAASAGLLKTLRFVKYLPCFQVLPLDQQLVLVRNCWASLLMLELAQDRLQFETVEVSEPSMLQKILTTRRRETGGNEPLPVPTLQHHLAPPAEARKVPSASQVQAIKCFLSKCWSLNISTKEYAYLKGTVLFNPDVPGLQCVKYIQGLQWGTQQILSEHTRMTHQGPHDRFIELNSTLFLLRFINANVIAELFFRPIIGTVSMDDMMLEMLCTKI
SMARCA2 act conf: SMARCA2 (BRM) function activators, confirmation, cell-based, luminescence, triplicate | shares compounds with SMARCA2 activ | MG213 cells, MMTV-luciferase with dexamethasone, overnight; MG213 cells expressing E1A, Rb sequestered; DMSO wells 0%, reference activator 100% | activation, % at 9.1 µM | 3,500 tested, 30% active;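 active = activation above its plate's cutoff, the mean activation of tested wells plus 3 SD, cut at about 7.9% in these data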
VP16 Luc act: GAL4-VP16 luciferase reporter activation, counter-screen for SMARCA2 (BRM) activator project, cell-based, pG5luc, luminescence, high throughput; shares compounds with SMARCA2 activ; HEK293 GAL4-VP16 pG5luc reporter; scaled: DMSO wells 0%, SAHA wells 100%; activation, % at 9.1 µM; 3,500 tested, 41% active; AID 686939, 2013;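 active = activation above the solvent-only control well mean plus 3 SD, averaged across control plates, cut at about 5.2% in these data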
* hit, by the source's call. Most compounds without a hit are left out; they make up all but 4.8% or so of the library.

`CCOC(=O)c1nc2ccccc2c(=O)[nH]1` gave DAX1 inh-1 2, hgDAF12 agonist 7, SMARCA2 activ 9.3*, ssDAF12 agonist -1, hcDAF-12 act 2, DAX1 inh-2 1, SMARCA2 act conf 4 and VP16 Luc act 2.
`COc1ccc(/C=C/C(=O)c2cc3c(cc2N)OCO3)cc1` gave DAX1 inh-1 1, hgDAF12 agonist 8, SMARCA2 activ 5, ssDAF12 agonist 0, hcDAF-12 act 2 and DAX1 inh-2 0.
`COc1cc(/C=C(/C#N)c2nc3ccccc3[nH]2)ccc1OCc1ccc(C(=O)O)o1` gave DAX1 inh-1 1, hgDAF12 agonist 4, SMARCA2 activ 2, ssDAF12 agonist -1, hcDAF-12 act 5 and DAX1 inh-2 0.
Cc1cc(Br)ccc1OCc1nnc(-c2ccccc2)o1 was read as DAX1 inh-1 1, hgDAF12 agonist 4, SMARCA2 activ 4, ssDAF12 agonist -1 and hcDAF-12 act 1.
CCc1sc(NC(=O)CN2CCOCC2)nc1-c1ccccc1 was read as DAX1 inh-1 0, hgDAF12 agonist -4, SMARCA2 activ 8.7*, ssDAF12 agonist -1, hcDAF-12 act 0, DAX1 inh-2 0, SMARCA2 act conf -3 and VP16 Luc act -2.
For c1ccc(Cn2c(SCc3nc4ccccc4s3)nnc2-c2ccco2)cc1 the results were DAX1 inh-1 -1, hgDAF12 agonist 1, SMARCA2 activ 1, ssDAF12 agonist 0, hcDAF-12 act 2 and DAX1 inh-2 0.
`Cc1ccc(CN2CCN(c3ccccn3)CC2)s1` gave DAX1 inh-1 0, hgDAF12 agonist 2, SMARCA2 activ 9.6*, ssDAF12 agonist -1, hcDAF-12 act -1, DAX1 inh-2 0, SMARCA2 act conf 3 and VP16 Luc act 0.
`Cc1ccc(-n2c(SCn3nnc4ccccc4c3=O)nnc2-c2cccnc2)c(C)c1` gave DAX1 inh-1 0, hgDAF12 agonist 1, SMARCA2 activ -1, ssDAF12 agonist -2, hcDAF-12 act 0 and DAX1 inh-2 -1.
Screening Cc1[nH]c2ccccc2c1/C=N/Nc1nc2ccccc2[nH]1 returned DAX1 inh-1 -1, hgDAF12 agonist -2, SMARCA2 activ 21*, ssDAF12 agonist -1, hcDAF-12 act 2, SMARCA2 act conf 9.2* and VP16 Luc act 5.
Screening CCc1nn(CCCC(=O)NCc2cc(Br)ccc2OC)c(=O)c2cc3occc3n12 returned DAX1 inh-1 0, hgDAF12 agonist 2, SMARCA2 activ 2, ssDAF12 agonist -1, hcDAF-12 act 2 and DAX1 inh-2 0.
O=C(NCc1cccs1)c1cccc2c(-c3cccnc3)coc12 was read as DAX1 inh-1 0, hgDAF12 agonist 6, SMARCA2 activ -3, ssDAF12 agonist -1 and hcDAF-12 act -1.
For COC(=O)Nc1ccc2ncn(C)c(=O)c2c1 the results were DAX1 inh-1 1, hgDAF12 agonist 0, SMARCA2 activ 9.9*, ssDAF12 agonist -1, hcDAF-12 act -1, DAX1 inh-2 4, SMARCA2 act conf -2 and VP16 Luc act 0.
`Cc1ccc(NC(=O)c2ccc3c(c2)nnn3C)cc1` gave DAX1 inh-1 1, hgDAF12 agonist 4, SMARCA2 activ 0, ssDAF12 agonist -1, hcDAF-12 act 2 and DAX1 inh-2 0.
For CC(CC(=O)NCCc1ccc(S(N)(=O)=O)cc1)c1ccccc1 (centres undefined) the results were DAX1 inh-1 0, hgDAF12 agonist 2, SMARCA2 activ -4, ssDAF12 agonist -1, hcDAF-12 act 1 and DAX1 inh-2 1.
For COc1ccc(NC(=O)N2CCCCC2)cc1 the results were DAX1 inh-1 0, hgDAF12 agonist 2, SMARCA2 activ -2, ssDAF12 agonist -1, hcDAF-12 act -1 and DAX1 inh-2 0.
`COc1ccc(-c2cc(=O)[nH][nH]2)cc1` gave DAX1 inh-1 -1, hgDAF12 agonist -2, SMARCA2 activ 1, ssDAF12 agonist -1, hcDAF-12 act -2 and DAX1 inh-2 -1.
Nc1ccnc(Oc2ccc(F)cc2)c1 was read as DAX1 inh-1 0, hgDAF12 agonist 2, SMARCA2 activ 18*, ssDAF12 agonist -1, hcDAF-12 act 1, DAX1 inh-2 0, SMARCA2 act conf -2 and VP16 Luc act 4.
Screening O=C(NCCCc1ccccc1)Nc1ccccc1 returned DAX1 inh-1 0, hgDAF12 agonist 1, SMARCA2 activ 13*, ssDAF12 agonist -1, hcDAF-12 act 2, DAX1 inh-2 1, SMARCA2 act conf 7 and VP16 Luc act 2.
`COC(=O)c1sc2nc(-c3ccco3)ccc2c1N` gave DAX1 inh-1 3, hgDAF12 agonist 11*, SMARCA2 activ 8.0*, ssDAF12 agonist 0, hcDAF-12 act 3, DAX1 inh-2 3, SMARCA2 act conf 14* and VP16 Luc act 6.5*.
Screening CC(C)Oc1ccc(/C(O)=C2/C(=O)C(=O)N(CCN(C)C)C2c2cccs2)cc1 (centres undefined) returned DAX1 inh-1 0, hgDAF12 agonist 2, SMARCA2 activ 3, ssDAF12 agonist -1, hcDAF-12 act -1 and DAX1 inh-2 2.
For CC(=O)Nc1ccc(N/C=C/C(=O)c2ccc(Cl)cc2)cc1 the results were DAX1 inh-1 1, hgDAF12 agonist 3, SMARCA2 activ 6, ssDAF12 agonist -1, hcDAF-12 act 2 and DAX1 inh-2 0.
